Bioassay records: PubChem BioAssay, National Center for Advancing Translational Sciences (NCATS)
CHX counter: counter-screen hit for Shiga toxin inhibitors, cycloheximide; cell reporter, cycloheximide protein synthesis inhibition counterscreen; max response, %; 300,000 compounds, 12% hits; AID 2314; in the data active means max response mostly above about 13%, no sharp cut-off; inactive means mostly below about 14%; further: read at 38.3 µM for the half of the compounds with a filed dose
NS1 inh: blocks influenza NS1 protein function; Potency, µM (titrated, usually from 46.1 µM); 270,000 compounds, 0.4% hits; calls by dose curve; further: actives are rising curves; nearly all actives have a fitted effect of over 50% in size
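Read-out: OD600 growth recovery of NS1-expressing budding yeast. Cells grown overnight at 30C in -URA glucose medium, washed, resuspended and diluted 1:100 in 2% galactose assay medium, pH 6.0. Same strain lacking NS1 served as positive control.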
Sm TGR block: inhibitors of Schistosoma mansoni thioredoxin glutathione reductase; purified TGR, DTNB reduction, TNB absorbance 405 nm; Q962Y6; 360,000 compounds, 3% hits; Potency, µM (series often up to 114 µM), actives largely listed as inhibitors; further: nearly all actives have a fitted effect of over 60% in size
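TGR 20 nM + NADPH 100 uM (dispensed conc.), cpd preinc 15 min RT; start with NADPH (500 uM addition) then DTNB (15 mM addition). Kinetic TNB absorbance, 405 nm filter. Four-parameter Hill fit across titration.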
Pf growth 48h: P. falciparum growth inhibition at 48 hours (one generation); P. falciparum luciferase growth in erythrocytes, 48 h; Potency, µM (titrated, usually from 28.7 µM), actives largely listed as inhibitors; 310,000 compounds, 5.9% hits; AID 504832
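Luciferase-expressing P. falciparum in infected erythrocytes (2% hematocrit, 0.1% parasitemia final) in RPMI 1640/0.5% Albumax were exposed to compound for 48 hours at 37 C, 5% CO2; growth read as luminescence.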
Pf growth 96h: inhibits malaria parasite growth, 96 h. 320,000 compounds, 6.9% hits. Potency, µM (highest dose often 28.7 µM), most hits filed as inhibitors. P. falciparum luciferase reporter growth, 96 h
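Infected RBCs, 2% Hct / 0.05% parasitemia final; luciferase-reporter P. falciparum; cpd 96 h, 37 C, 5% CO2; luciferase detection reagent; luminescence.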
Shiga inhibitor: inhibitors of Shiga toxin in Vero cells; 290,000 compounds, 9.2% hits; Vero cells, Shiga toxin protein synthesis inhibition reporter; inhibition, % at 38.7 µM; AID 2315; in the data active means inhibition mostly above about 28%, no sharp cut-off; inactive means mostly below about 43%
A number is an active result; - = inactive; ? = inconclusive; . = no result given; [ ] = dose if it differs, or a comment. Hits are enriched below; roughly 21% of the tested compounds scored in any of these assays. Unless noted, the call rests on the fitted dose curve; in most records, active means well fitted curve in the direction sought with a large enough effect; inconclusive means small, poorly fitted or top-dose-only effect, or another doubt; inactive means no such curve, though single readings can be large; an effect the other way counts as inactive or inconclusive.

SMILES	CHX counter	NS1 inh	Sm TGR block	Pf growth 48h	Pf growth 96h	Shiga inhibitor
O=C(Nc1ccc(N2CCOCC2)c(Cl)c1)c1c(F)c(F)c(F)c(F)c1F	-	-	-	-	-	-
CCc1ccc(CNc2ccc(O)cc2)cc1	-	-	22µM	12µM	-	-
Cc1ccc(-c2noc(C3CCCN(C(=O)c4cccc(F)c4)C3)n2)cc1 (stereo unspecified)	22	-	-	-	-	-
Cc1cc(OCc2cc(C(=O)N(C)Cc3ccccn3)no2)cc(C)c1Cl	92.1	-	-	-	-	106.0
Nc1nc2ccccc2n1C(=O)c1ccco1	55	-	-	-	?	90
COc1ccccc1C1CC(=O)NC(C)=C1C(=O)OC(C)C (stereo unspecified)	-	-	-	-	-	-
COc1ccc(N2CC(C(=O)Nc3nc4ccc(F)cc4s3)CC2=O)c(OC)c1 (stereo unspecified)	-	-	-	-	-	-
CCN(CC)CCN1C(=O)C(=O)/C(=C(/O)c2c(C)[nH]c(C(=O)OC)c2C)C1c1ccc(C)o1 (stereo unspecified)	-	-	20µM	-	-	-
Cc1ccccc1NC(=S)NC(=O)CCc1ccccc1	17	-	?	?	?	-
COc1ccc(CCN2C(=O)c3ccccc3NC2c2cc(Cl)c(O)c(OC)c2)cc1 (stereo unspecified)	-	-	-	?	5.22µM	-
NC(=O)c1c(NC(=S)Nc2ccc(F)cc2)sc2c1CCCC2	17.5	-	-	-	-	-
O=C(Nc1ccc2nc(-c3cccs3)c(-c3cccs3)nc2c1)N1CCOCC1	-	-	-	?	-	-
CCOC(=O)c1ccccc1NC(=O)CSc1nc(=O)[nH]c2c1CCC2	.	.	-	.	.	.
CC(C)C(NC(=O)C1CCCCC1)C(=O)NC1=NCCS1 (stereo unspecified)	-	-	-	.	-	-
CCOc1ccccc1NC(=O)c1cc(S(=O)(=O)NCc2ccco2)ccc1F	42	-	32µM	-	-	35
CCc1sc(C(=O)NCCc2ccc(S(N)(=O)=O)cc2)cc1Br	-	-	.	-	?	-
O=C(CC(c1ccccc1)c1ccccc1O)N1CCCC1 (stereo unspecified)	-	-	-	-	.	-
O=C(Cc1noc2ccccc12)Nc1ccc2ccccc2c1	31.5	-	-	?	-	69.3
COc1ccccc1C(=O)Nc1cccc(SC)c1	32.8	-[9.22 µM]	-	-	-	66.4
O=C(NNC(=O)c1cccc(Br)c1)Nc1ccc(Cl)cc1	-	-	-	-	-	-
Oc1ccccc1C1=Nc2ncnn2C(c2ccc(F)cc2)C1 (stereo unspecified)	-	-	14.1µM	-	11.7µM	-
CCOc1ccc(NC(=S)NNC(=O)c2ccc(Br)cc2)cc1	-	.	-	?	-[5.75 µM]	-
COc1cc(/C=C/C(=O)Nc2cc(S(=O)(=O)N3CCOCC3)ccc2N2CCCC2)cc(OC)c1OC	-	.	-	?	-	-
CCOC(=O)c1ccc(NC(=O)CN2C(=O)COc3ccc(Cl)cc32)cc1	.	.	-	.	.	.
Cc1cc(NC(=O)CSc2nncc(=O)n2N)no1	-	.	-	-	?	-
SMILES	CHX counter	NS1 inh	Sm TGR block	Pf growth 48h	Pf growth 96h	Shiga inhibitor
CSC1=NCCN1C(=O)c1ccc(C)cc1	-	-	-	-	-	-
CSc1nnc(-c2ccco2)c(-c2ccco2)n1	-	-	1µM	-	-	-
CC(=O)C(C)Oc1ccc2c3c(c(=O)oc2c1)CCCC3 (stereo unspecified)	-	-	-	-	-	-
C[C@@H]1CN(C(=O)c2nc3ccc(Cl)cn3c2CNCC[C@@H]2C[C@@H]3C=C[C@H]2C3)C[C@H](C)O1	-	-	-	8.28µM	?	-
COc1ccc2nc(NC(=O)C3CCN(S(=O)(=O)c4cccc5nsnc45)CC3)sc2c1	-	?	-	?	10.4µM	-
Cc1ccc(N(CC(=O)NCc2ccccc2Cl)S(=O)(=O)c2cccs2)cc1	-	-	-	?	.	-
CCOC(=O)c1c(C(=O)OCC)c(C)n(CCc2ccccc2)c1C	-	-	-	?	9.3µM	-
